High-throughput results as filed in PubChem BioAssay.
SMN2 splice enh = increases expression of the SMN2 splice variant. AID 1458. HEK293 SMN2-luciferase splicing reporter, luminescence, 30-36 h. Potency, µM (series often up to 46.1 µM), inactives show at the highest dose activity change, positive = activation, usual class: activators. 210,000 compounds, 2.8% hits; note: % of control where 0% means no effect; nearly all actives have a fitted effect of over 55% in size
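HEK293 cells carry an SMN2 minigene-luciferase reporter in which exon 7 inclusion puts luciferase in frame. Cells were seeded at 2000 cells/well, attached for 10-12 hours, then exposed to compounds for 30-36 hours at 37C before ONE-Glo luminescence.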
KinaseGlo FLuc = counter-screen: inhibitors of Kinase-Glo firefly luciferase. Q27757. Potency, µM (doses to about 38.3 µM), without a hit: at the highest dose activity change, negative = inhibition, hits mostly inhibitors. 200,000 compounds, 0.28% hits. AID 1379. Kinase-Glo luciferase, ATP luminescence, 8 min; note: % is set by controls: 0 for no effect and ±100 for the full control effect; nearly all actives have a fitted effect of over 60% in size
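Kinase-Glo luciferase light output from ATP and luciferin was measured with 10 uM ATP, within the enzyme's linear range. Buffer: 50 mM imidazole pH 7.2, 50 mM KCl, 7 mM MgCl2, 0.01% Tween 20, 0.05% BSA; luminescence read after 8 min at ambient temperature.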
Rab9 promoter act = activators of Rab9 promoter | Huh7 Rab9 promoter-luciferase reporter, luminescence, 24 h | Potency, µM (doses to about 9.22 µM), for inactives: at the highest dose activation, negative = inhibition, actives largely listed as activators | 320,000 compounds, 2.8% hits; note: % of control where 0% means no effect; nearly all actives have a fitted effect of over 60% in size
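Promoter activation is measured as luciferase luminescence in Huh7 cells stably transfected with a Rab9 promoter–luciferase construct, following 24 h compound exposure at 37 °C and 10 min reagent incubation at ambient temperature.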
ELG1 genotoxic = inducers of genotoxicity in HEK293T ELG1-luciferase cells | HEK293T ELG1-luciferase reporter, luminescence, 16 h | 330,000 compounds, 1.3% hits | Potency, µM (top dose mostly 46 µM), for inactives: at the top dose activity change, positive = activation, most hits filed as activators; note: % of control where 0% means no effect; nearly all actives have a fitted effect of over 60% in size
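Screening used a luciferase reporter fused to human ELG1 in HEK293T cells. Luminescence was read on a CCD plate imager after 16 hr exposure and 30 min ONE-Glo incubation.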
FLuc counter = firefly luciferase modulation, counter-screen for miR-21 project; P08659; purified FLuc, Km substrates, luminescence inhibition; Potency, µM (doses to about 57.5 µM), for inactives: at the highest dose activity change, negative = inhibition, usual class: inhibitors; 360,000 compounds, 6.9% hits;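 note: plate controls were vehicle for no effect and reference inhibitor for full effect; nearly all actives have a fitted effect of over 55% in size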
Target sequence (P08659 whole entry, looked up): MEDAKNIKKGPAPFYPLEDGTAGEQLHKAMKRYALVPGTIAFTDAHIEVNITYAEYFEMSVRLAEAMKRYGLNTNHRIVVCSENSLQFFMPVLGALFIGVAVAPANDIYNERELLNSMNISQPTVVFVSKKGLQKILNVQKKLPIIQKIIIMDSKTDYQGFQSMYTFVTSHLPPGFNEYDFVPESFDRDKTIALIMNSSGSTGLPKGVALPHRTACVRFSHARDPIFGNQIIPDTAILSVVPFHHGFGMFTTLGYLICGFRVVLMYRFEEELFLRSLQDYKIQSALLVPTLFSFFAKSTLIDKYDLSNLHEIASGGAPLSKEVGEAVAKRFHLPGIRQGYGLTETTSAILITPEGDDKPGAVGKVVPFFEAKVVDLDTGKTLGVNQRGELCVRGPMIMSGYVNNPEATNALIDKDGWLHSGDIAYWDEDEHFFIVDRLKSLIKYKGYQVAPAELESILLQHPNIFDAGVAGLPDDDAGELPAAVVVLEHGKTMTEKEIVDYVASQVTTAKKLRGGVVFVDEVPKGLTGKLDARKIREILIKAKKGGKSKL
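Biochemical qHTS of compounds, final roughly 60 µM downward over six points, against 10 nM purified firefly luciferase using Km concentrations of substrates (10 uM D-luciferin, 10 uM ATP) in Tris acetate pH 7.5 buffer; luminescence output.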
NPC1 promoter act = activates the NPC1 promoter | Huh7 NPC1 promoter luciferase reporter, 24 h | Potency, µM (top dose mostly 9.22 µM), inactives show at the highest dose activation, hits mostly activators | 320,000 compounds, 2.4% hits; note: % of control where 0% means no effect; nearly all actives have a fitted effect of over 60% in size
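Compounds in DMSO were transferred onto Huh7 NPC1-luciferase reporter cells pre-incubated 2 h; after 24 h at 37 °C, Amplite reagent was dispensed and luminescence recorded 10 min later.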
An asterisk follows results filed as active; [ ] = another dose, or the depositor's remark. Shown are actives, neighbours in structure and some others; about 7.3% of the full set was active somewhere. Calls come from the whole dose curve; as a rule, active = well fitted curve in the direction sought with a large enough effect; inconclusive = small, poorly fitted or top-dose-only effect, or another doubt; inactive = no such curve, though single readings can be large; an effect the other way counts as inactive or inconclusive. Potency is the fitted concentration of half-maximal effect.

How did CC1CCc2sc(C(=O)NCC3CCCO3)cc2C1 (configuration not stated) do in these assays?
Rab9 promoter act: 4µM*; ELG1 genotoxic: inconclusive; FLuc counter: 11µM*; NPC1 promoter act: 2.8µM*

What do the screens show for `COc1ccc(C(=O)/C=C/c2ccc(F)cc2)c(OC(=O)c2ccc([N+](=O)[O-])cc2)c1`?
SMN2 splice enh: 4%; KinaseGlo FLuc: 2%; Rab9 promoter act: -2%; ELG1 genotoxic: inconclusive; FLuc counter: 9.5µM*; NPC1 promoter act: 12%

What do the screens show for `COc1cc(Cl)c(NC(=O)CN(C)S(=O)(=O)c2ccc3c(c2)CCCC(=O)N3)c(OC)c1`?
FLuc counter: 1%

What do the screens show for `CCc1cccc(NC(=O)CSc2nncn3c2cc2sccc23)c1`?
FLuc counter: -6%

What do the screens show for `O=C1O/C(=C\c2ccccc2)c2ccccc21`?
SMN2 splice enh: -5%; KinaseGlo FLuc: 1%; Rab9 promoter act: -3%; ELG1 genotoxic: 1%; FLuc counter: 12µM*; NPC1 promoter act: -3%

Results for Cc1ccc(NC(=O)Cn2c(C)cc(C)c(C#N)c2=O)cc1F ?
FLuc counter: -2%

How did CCc1ccc(C(=O)Nc2ccc(C)c(NS(C)(=O)=O)c2)cc1 do in these assays?
Rab9 promoter act: 13%; ELG1 genotoxic: 1%; FLuc counter: 12µM*; NPC1 promoter act: inconclusive

Results for CNc1nc(-c2ccc3c(c2)CCN3C(=O)c2cccc(F)c2)cs1 ?
Rab9 promoter act: 2µM*; ELG1 genotoxic: 0%; FLuc counter: 4.8µM*; NPC1 promoter act: inconclusive

How did CCc1c(C)sc2nc3c(C(=O)N4CCOCC4)cc(C(=O)c4ccccc4O)cn3c(=O)c12 do in these assays?
SMN2 splice enh: -15%; KinaseGlo FLuc: -1%; Rab9 promoter act: -15%; ELG1 genotoxic: -12%; FLuc counter: -12%; NPC1 promoter act: 2%

Results for Cc1cc2c(n1-c1ccc(C(=O)NCCc3ccc(Cl)cc3)cc1)CCC(C)C2 (configuration not stated) ?
FLuc counter: -14%

How did CCOc1ccccc1NC(=O)Cn1c(=O)n(-c2ccccc2)c(=O)c2c1c1cc(C)ccc1n2C do in these assays?
FLuc counter: 1%

What do the screens show for `CCN(CC)C(=O)Cn1c(SCCOc2ccc(Cl)cc2)nc2ccccc21`?
FLuc counter: -8%

How did CC(CC(=O)NCc1ccc(Cl)cc1)CC1=NS(=O)(=O)c2ccccc2N1 (configuration not stated) do in these assays?
FLuc counter: -10%

Results for Cc1c(Cc2ccccc2)c(=O)oc2cc(OCC(=O)N3CCC(C(=O)O)CC3)ccc12 ?
Rab9 promoter act: -6%; ELG1 genotoxic: 4%; FLuc counter: 21µM*; NPC1 promoter act: 0%

What do the screens show for `C/C(=N/Nc1ccccc1C(=O)O)c1cccs1`?
Rab9 promoter act: 3.5µM*; ELG1 genotoxic: inconclusive; FLuc counter: 19µM*; NPC1 promoter act: inconclusive

Results for COc1ccc(CNC(=O)Cc2c(C)c3cc4c(C)coc4c(C)c3oc2=O)cc1OC ?
SMN2 splice enh: -3%; FLuc counter: 2%

How did COc1ccc(-c2csc(N(CCCN(C)C)C(=O)c3ccccc3F)n2)cc1 do in these assays?
Rab9 promoter act: -2%; ELG1 genotoxic: 0%; FLuc counter: 1%; NPC1 promoter act: -2%

What do the screens show for `CCc1ccccc1NC(=O)Nc1cc(C(=O)NCc2ccccc2OC)ccc1N1CCCC1`?
FLuc counter: -2%

Results for COc1cccc(C2C(C(=O)Nc3ccc(C)cc3C)=C(C)Nc3c(C(=O)Nc4cccc(C)c4)cnn32)c1OC (configuration not stated) ?
FLuc counter: 3%

Results for CSc1nc(C)cc(Nc2ccc(O)c(CN3CCCCC3)c2)n1 ?
SMN2 splice enh: -4%[9.22 µM]; KinaseGlo FLuc: -4%[7.66 µM]

What do the screens show for `O=C(Nc1ccc2oc(-c3ccc(Cl)c(Cl)c3)nc2c1)c1ncn[nH]1`?
SMN2 splice enh: -22%; KinaseGlo FLuc: 3%; Rab9 promoter act: 0.71µM*; ELG1 genotoxic: inconclusive; FLuc counter: inconclusive; NPC1 promoter act: 0.5µM*

How did CCCCCCCCCCCCCCCC(=O)NCC(=O)O do in these assays?
SMN2 splice enh: -7%; KinaseGlo FLuc: 0%

Results for COc1ccc(N(C(=O)c2cccc(C)c2)S(=O)(=O)c2ccc(C)cc2)cc1 ?
SMN2 splice enh: -4%; FLuc counter: 5%

What do the screens show for `COc1cccc2cc(C(=O)OCC(=O)NCc3ccc4c(c3)OCO4)c(=O)oc12`?
Rab9 promoter act: 2%; ELG1 genotoxic: inconclusive; FLuc counter: 11µM*; NPC1 promoter act: -2%

Results for O=C(Nc1ccc(N2CCOCC2)c(Cl)c1)c1cccnc1Cl ?
SMN2 splice enh: 13%; KinaseGlo FLuc: 1%; Rab9 promoter act: 7%; ELG1 genotoxic: 1%; FLuc counter: -15%; NPC1 promoter act: 0%

What do the screens show for `O=C(Nc1nc2ccccc2s1)c1cccc(N2C(=O)CCC2=O)c1`?
Rab9 promoter act: 4%; ELG1 genotoxic: -7%; FLuc counter: -1%; NPC1 promoter act: -5%

Results for O=C(c1cc2cc([N+](=O)[O-])ccc2oc1=O)n1cccn1 ?
SMN2 splice enh: 0%; KinaseGlo FLuc: -3%; Rab9 promoter act: 4µM*; ELG1 genotoxic: -2%; FLuc counter: -3%; NPC1 promoter act: -4%

What do the screens show for `CCN(CC)c1ccc(/C=C(/C#N)c2nc3ccc(C)cc3[nH]2)c(OC(C)C)c1`?
SMN2 splice enh: -1%; KinaseGlo FLuc: -1%; Rab9 promoter act: -2%; ELG1 genotoxic: -5%; FLuc counter: 5.4µM*; NPC1 promoter act: -2%

How did CCc1ccc(O)c(-c2cc(C(=O)Nc3cccnc3)[nH]n2)c1 do in these assays?
Rab9 promoter act: 2.2µM*; ELG1 genotoxic: inconclusive; FLuc counter: 11µM*; NPC1 promoter act: 1.6µM*

What do the screens show for `CCn1c(=O)sc2cc(NC(=O)c3cccc(OC)c3)ccc21`?
SMN2 splice enh: 20%; FLuc counter: inconclusive

What do the screens show for `O=C(c1cc(-c2cccc(Cl)c2)on1)N1CCCC1`?
Rab9 promoter act: 2.8µM*; ELG1 genotoxic: 18µM*; FLuc counter: 13µM*; NPC1 promoter act: 4µM*
